Each structure is given as a SMILES string. Activity calls are given as the source filed them. The calls were made as follows: active = hit-call score of the fitted dose curve at least 0.9, where 1 is the maximum; inactive = score below 0.9.

The test is described as follows: UKN2_HCS_IMR90_cell_viability: Viability Assessment in the University of Konstanz (UKN) Leist Lab Neural Crest Cell Migration Assay in human induced IMR90 Pluripotent Stem Cells (UKN2) (AID 2284233).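 Also: cells exposed to compound for 24 h after a 24 h migration phase.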 The protocol: UKN2_HCS_IMR90 is a cell-based, multiplexed-readout assay screening for neural crest cell migration and cell viability that uses IMR90 (neural crest cells differentiated from iPSC), a human embryo cell line, with measurements taken at […] after chemical dosing in a microplate: 96-well plate. UKN2, also known as cMINC, is an assay that uses IMR90 cells (neural crest cells differentiated from iPSC) as a model of neural crest cell migration. 24 hr after cell seeding, cell migration was initiated and proceeded for 24 hr. Then, chemical was applied, and after 24 hr of exposure migration and viability were assessed using high-content imaging of cells stained with calcein-AM and Hoechst H-33342.UKN2_HCS_IMR90_cell_viability is an assay component measured from the UKN2_HCS_IMR90 assay. It is designed to make measurements of enzyme activity, a form of viability reporter, as detected with Fluorescence intensity signals by HCS Fluorescent Imaging.The assay endpoint UKN2_HCS_IMR90_cell_viability was analyzed with bidirectional fitting relative to DMSO as the negative control and baseline of activity. Using a type of viability reporter, gain or loss-of-signal activity can be used to understand viability effects. To generalize the intended target to other relatable targets, this assay endpoint is annotated to the cell cycle intended target family, where the subfamily is viability.
The wells are coated with PLO/laminin/fibronectin. Then, silicone stoppers are placed into the wells of a 96-well plate. Cells are seeded around the stoppers and allowed to attach for 24 hours. Day 0: The silicone stoppers are removed and the medium is replaced with pre-warmed, fresh N2-S medium containing the cytokines EGF and FGF. Cells are allowed to migrate into the cell free area. Day 1: 25 ul of the 5x concentrated toxicants are added to the wells. The cells plus toxicants are incubated for 24 h. Day 2: Cells are stained with calcein-AM and Hoechst (H-33342) for 30 min before imaging with a high content imaging microscope. Quantification of migration and viability is done by high content imaging analysis.
`N#Cc1nn(-c2c(Cl)cc(C(F)(F)F)cc2Cl)c(N)c1S(=O)C(F)(F)F` (stereo unspecified): the AC50 is 40 µM (active).
`CCOc1cc(Oc2ccc(C(F)(F)F)cc2Cl)ccc1[N+](=O)[O-]`: the call was inactive.
`Cc1ccc(-c2c(Cl)nc(C#N)n2S(=O)(=O)N(C)C)cc1`: the AC50 is 0.564 µM (active).
As for `C=CC1(C)OC(=O)N(c2cc(Cl)cc(Cl)c2)C1=O` (stereo unspecified), the compound was called inactive.
On to `CCCCOC(=O)c1ccccc1C(=O)OCCCC`, for which the compound was classed as inactive.
On the same count and under the same terms, under `CC(C)(C)c1ccc(CSc2cnn(C(C)(C)C)c(=O)c2Cl)cc1` stands “inactive”.
`CCCCNC(=O)n1c(NC(=O)OC)nc2ccccc21`: the half-maximal activity concentration (AC50) is 15 µM (active).
For `CN(C)C(=S)SSC(=S)N(C)C`, the concentration at half-maximal activity (AC50) is 7.92 µM (active).
Regarding `COC(=O)N(OC)c1ccccc1COc1ccn(-c2ccc(Cl)cc2)n1`, the concentration at half-maximal activity (AC50) is 90.1 µM (active).
`CO/C=C(/C(=O)OC)c1ccccc1Oc1cc(Oc2ccccc2C#N)ncn1`: the compound was called inactive.
Turning to `CCCCC(CC)COC(=O)c1ccccc1C(=O)OCC(CC)CCCC` (stereo unspecified), the outcome was inactive.

The record behind these values is PubChem BioAssay (EPA / NIEHS).
